Compounds with a hit are over-represented: about 4.7% of the library has one in this group of screens.
D1 antag: blocks dopamine activation of the human D1 receptor; 360,000 compounds, 3.2% hits; P21728; activity change, negative = inhibition, % at 10 µM; HEK293 TREx D1 cells, calcium flux, dopamine EC80; stronger effect = lower value; in the data active = activity change below about -30%
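HEK293 T-REx cells expressing inducible, force-coupled D1 receptor; no-wash Ca dye, 30–90 min RT. Cmpd → 180 s read at 1 Hz → EC80 DA → 180 s read.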
D1 potentiator: human D1 dopamine receptor positive modulation; AID 504651; potentiation, % at 10 µM; 360,000 compounds, 0.036% hits; HEK293 TREx D1 cells, calcium flux, dopamine EC20 potentiation; in the data active = potentiation above about 30%
D1 ag: agonists of human D1 dopamine receptor | activation, % at 2 µM | HEK293 T-REx D1 cells, calcium flux, agonist mode | P21728 | 360,000 compounds, 1% hits
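Inducible HEK293 T-REx D1 cells, force-coupled to calcium signalling, were plated at 4000 cells/well with tetracycline and held overnight at 30 C. After no-wash calcium dye loading, compound-evoked calcium rise over 180 s flagged agonists.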
TRHR agonist: TRH receptor (human) agonism; P34981; TRHR cells, calcium flux fluo-8, FDSS agonist mode; activation, % at 2 µM; 360,000 compounds, 0.18% hits
Target sequence (P34981 whole entry, looked up): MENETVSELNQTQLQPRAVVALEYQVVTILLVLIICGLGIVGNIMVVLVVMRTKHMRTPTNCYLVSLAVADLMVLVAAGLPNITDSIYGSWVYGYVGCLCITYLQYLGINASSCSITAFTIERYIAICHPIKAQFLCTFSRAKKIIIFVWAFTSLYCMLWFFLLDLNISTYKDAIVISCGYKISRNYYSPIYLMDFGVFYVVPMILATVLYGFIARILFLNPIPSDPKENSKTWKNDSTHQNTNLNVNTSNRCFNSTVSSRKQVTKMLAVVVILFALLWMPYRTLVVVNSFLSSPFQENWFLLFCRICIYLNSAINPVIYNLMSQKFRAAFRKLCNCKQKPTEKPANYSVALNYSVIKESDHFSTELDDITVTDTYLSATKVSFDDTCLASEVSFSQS
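Fluo-8-loaded TRHR cells; 10 s baseline, compound added, kinetic Ca2+ fluorescence read 1/s, agonist mode.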
TRHR enhancer: allosterically enhances the human TRH receptor. P34981. TRHR cells, fluo-8 calcium fluorescence, EC20 TRH enhancement. enhancement, % at 2 µM. 360,000 compounds, 0.66% hits. AID 493056; in the data active = enhancement above about 30%
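TRHR-expressing cells loaded with fluo-8 calcium dye were read kinetically (ex 480/em 530) during compound addition, then stimulated with an EC20 of TRH (10 nM final). Enhancement of the Gq-mediated intracellular calcium response was scored.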
Each line names hits and unclear results; the compound was inactive in the other large screens. Rule as the data show it, unless noted: active = activation above about 30%; inactive = the rest.

CCOC(=O)C1(Cc2ccccc2)CCN(Cc2csc(C(C)=O)c2)CC1	D1 antag -34
COc1ccc(CN2CCN(C(=O)c3cccnc3)CC2)cc1Br	D1 antag -34
C#CCSc1nnc(CSc2nc3ccccc3s2)n1-c1ccccc1	D1 antag -30
CC(=O)N1CCN(c2ccc(NC(=O)c3ccc(N4CCCC4)c([N+](=O)[O-])c3)cc2Cl)CC1	none
O=C(NCc1ccccc1CN1CCCC1)c1ccc(OCc2cscn2)cc1	none (no result: D1 potentiator)
Cc1ccc(-n2c(=O)cc(N3CCN(c4ccccc4Cl)CC3)[nH]c2=O)cc1	none
O=C(/C=C/c1ccc2c(c1)OCO2)NCCSCc1ccc(Cl)cc1Cl	none
COc1ccc(/C=C(/NC(=O)c2ccccc2)C(=O)N2CCCC2)cc1OC	none
Cn1nnnc1Sc1ncnc2scc(-c3ccccc3C#N)c12	none
CCC(C)C(NC(=O)CCC(=O)OCC(=O)[C@@]1(O)CCC2[C@@H]3CCC4=CC(=O)C=C[C@]4(C)C3[C@@H](O)C[C@@]21C)C(=O)O (stereo partly specified)	none
Cc1ccc(S(=O)(=O)N2CCCCC2)cc1NC(=O)CSc1nnnn1C	none
C/C(=N\NC(=O)c1ccncc1)c1cccc(NC(=O)c2ccc(Cl)s2)c1	none
Cc1cc(C)cc(-n2c(SCC(=O)NCc3ccc4c(c3)OCO4)nc3ccccc3c2=O)c1	D1 antag -37
COc1cc(C(=O)Nc2nnc(C3=COCCO3)o2)cc(OC)c1OC	none
CC1CC(C)CN(C(=O)c2ccc3c(c2)N(Cc2ccccc2)CCS3)C1 (stereo unspecified)	none
CCOC(=O)C1CCN(C(=O)C2CCN(C3=NS(=O)(=O)C(c4ccc(C)cc4)=C3CC)CC2)CC1	none
O=C(CC(c1ccccc1)c1cc(Cl)ccc1O)NCCCN1CCOCC1 (stereo unspecified)	none
COc1ccc(OC)c(NC(=O)C(=O)NNC(=O)C23CC4CC(CC(C4)C2)C3)c1	D1 ag 40
Cc1ccccc1-c1noc(CSc2nc3ccccc3[nH]2)n1	none
COc1ccc(CCNC(=S)Nc2cccc(C)c2C)cc1	D1 antag -31
CC(=O)c1ccc(NC(=O)C(C)NCc2ccccc2Cl)cc1 (stereo unspecified)	D1 antag -36
CC1CCN(S(=O)(=O)c2ccc(C(=O)N3CCOCC3)cc2)CC1	D1 antag -35.3
CCOC(=O)c1noc2nc(C)n(CC(=O)Nc3ccc(Br)cc3C)c(=O)c12	none
Cc1ccc2ccc3c(c2n1)NS(=O)(=O)c1ccc(C(F)(F)F)cc1-3	none
COc1ccccc1CNC(=O)COC(=O)C1=COCCO1	D1 antag -66
O=C(COC(=O)c1ccc(Cl)cc1)NC1CCCCCC1	none (no result: D1 potentiator)
CC(=O)Nc1ccc(CN2CCCC(C(=O)c3cccc(C(F)(F)F)c3)C2)cc1 (stereo unspecified)	none
Cn1ncc(-c2ccno2)c1C(=O)O	D1 ag 37
COc1ccc(N2CCN(S(=O)(=O)c3c(C(=O)N4CCOCC4)c(C)n(C)c3C)CC2)cc1	D1 antag -35
CCc1cc2c(cc3c(=O)n(CC(=O)NC4CCCCC4)ncn32)s1	TRHR enhancer 44
CCOC(=O)CC(NS(=O)(=O)c1cc(-c2cc(C)no2)ccc1C)c1ccc(C)cc1 (stereo unspecified)	none
O=C(NCc1ccc2c(c1)CCN2C(=O)c1ccncc1)c1cccc(Cl)c1	none
COc1cc(CNC(=O)CSCc2nc3cccnc3n2C2CCCCC2)cc(OC)c1OC	none
COc1nc(-c2ccccc2)ccc1-c1noc(-c2ccc(F)cc2)n1	none
CCOC(=O)c1cc(-c2ccc(C)cc2)n(CCC(=O)NCCN(C)C)c1C	D1 ag 63
Cc1ccccc1NC(=O)c1ccc(CN2CCC(Cc3ccccc3)CC2)cc1	D1 antag -57
Cc1cc2c(s1)c1cnn(Cc3ccc(C(F)(F)F)cc3F)c(=O)c1n2C	none
O=c1c2sc3ccccc3c2n(Cc2ccc(F)cc2)c(=O)n1Cc1ccccc1	none
CC1Cc2cc(-c3csc(NC(=O)Cc4cccs4)n3)ccc2N1S(C)(=O)=O (stereo unspecified)	D1 antag -42
Cc1ccc(S(=O)(=O)N2CCOCC2)cc1NC(=O)c1cc([N+](=O)[O-])ccc1N1CCOCC1	D1 antag -69
CCN(CCNC(=O)C1CCN(Cc2nc(-c3ccc(Cl)cc3)oc2C)CC1)c1ccccc1	D1 antag -45, D1 ag 48
Cc1cc(C)c(C)c(S(=O)(=O)N2CCN(S(=O)(=O)c3ccc4c(c3)OCCO4)CC2)c1C	D1 antag -48
Cc1ccc(C23CC4CC(CC(CN)(C4)C2)C3)cc1	D1 ag 42
CCc1ccc(N2C(=O)CSC23C(=O)N(Cc2cccc(OC)c2)c2ccccc23)cc1 (stereo unspecified)	none
Cc1ccc(OCC(=O)Nc2ccncc2)cc1	none
CCCSc1ncc(Cl)c(C(=O)N(Cc2ccccc2)c2ccc(OC)cc2)n1	D1 antag -36.5
c1ccc(CCn2c(SCc3ccccc3)nnc2-c2ccncc2)cc1	D1 ag 35
Cc1cc2oc(=O)cc(CN3CCC(C)CC3)c2cc1Cl	TRHR enhancer 30.2
COc1ccc(-c2nc3sc(CCNS(=O)(=O)c4ccccc4)c(C)n3n2)cc1	none (no result: D1 antag)
CCOC(=O)C1=C(C)NC(=O)NC1c1ccc2c(c1)OCO2 (stereo unspecified)	none
CCCC12CN3CC(CCC)(CN(C1)C3c1c[nH]c3ccccc13)C2=O (stereo unspecified)	none
Fc1ccc(Nc2nc(NCc3ccco3)c3ccccc3n2)cc1	D1 antag -46
CCCCNC(=O)c1cccc(-n2cnc3cccnc32)c1C	none
Cc1cc(SCC(=O)OCC(=O)N2CCN(C(=O)c3ccco3)CC2)c(C)cc1Br	D1 ag 44
O=C(OCc1nnc(-c2ccccc2)o1)c1cc(S(=O)(=O)N2CCOCC2)c(Cl)cc1Cl	D1 antag -34.2
O=[N+]([O-])c1ccc2nc(-c3ccc(Cl)cc3)[nH]c2c1	D1 antag -49
O=C(CSc1nc2c(c(=O)[nH]1)CN(Cc1ccc(F)cc1)CC2)Nc1cccc(C(F)(F)F)c1	none
COC(=O)c1sccc1NC(=O)Nc1cccc([N+](=O)[O-])c1	D1 antag -38
CCCCn1c(NCc2ccccc2NS(=O)(=O)c2ccc(C)cc2)nc2ccccc21	D1 antag -32
c1ccc(CNc2nc(NCc3ccccc3)c3ccccc3n2)cc1	D1 antag -35, D1 ag 38
COc1ccc(NC(=O)C2CCN(S(=O)(=O)c3c(C)noc3/C=C/c3ccco3)CC2)cc1	none
Cc1cc2nc(/C(C#N)=C\c3ccc(-c4ccccc4C(=O)O)o3)[nH]c2cc1C	D1 ag 82, TRHR agonist 39
CN(C)c1ccc(C(C(=O)NCC2CCCO2)N(C(=O)c2snc(C(N)=O)c2N)c2ccccc2)cc1 (stereo unspecified)	none
CCOC(=O)c1ccccc1NC(=O)c1cc2c(=O)oc3ccc(C)cc3c2s1	none
Oc1ccccc1N1CCN(C(=S)Nc2ccc(SC(F)F)cc2)CC1	none

Screens: PubChem BioAssay, National Center for Advancing Translational Sciences (NCATS)
